tim10-1 inh: growth inhibitors of tim10-1 mutant yeast; S. cerevisiae tim10-1 ts strain growth, BacTiter-Glo, 24 h; inhibition, % at 20 µM; 330,000 tested, 2.2% active;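 active = inhibition of at least 40%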;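 also: mutant grown at 25 °C; 0% = DMSO wells with yeast and 100% = wells holding no yeast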
TIM10 inh: inhibits growth of TIM10 yeast strain; S. cerevisiae TIM10 strain growth, BacTiter-Glo luminescence, 24 h; 330,000 tested, 1.4% active; inhibition, % at 10 µM;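 active = inhibition of 40% or more at the single tested concentration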;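 also: wild-type TIM10 isogenic control strain grown at permissive 25 °C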
Rce1 inh: yeast Ras-converting enzyme inhibition. Q03530. yeast membranes, quenched prenylated peptide cleavage fluorescence. calls only. 290,000 tested, 0.27% active;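 active = fall in fluorescence gain of 50% or more versus controls, with final raw signal at or below 3038400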;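 also: plate controls were neutral control wells for no effect and wells lacking membranes for full effect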
Target sequence (Q03530 whole entry, looked up): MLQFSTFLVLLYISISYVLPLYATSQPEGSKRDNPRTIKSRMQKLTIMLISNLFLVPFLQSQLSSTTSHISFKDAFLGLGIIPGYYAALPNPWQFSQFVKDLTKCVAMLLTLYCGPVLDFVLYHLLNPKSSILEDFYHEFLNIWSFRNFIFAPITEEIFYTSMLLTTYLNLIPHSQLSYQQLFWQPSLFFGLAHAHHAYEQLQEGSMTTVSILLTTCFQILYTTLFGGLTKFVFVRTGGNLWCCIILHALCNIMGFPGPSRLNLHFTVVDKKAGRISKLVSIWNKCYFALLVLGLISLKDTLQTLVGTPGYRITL
tim23-1 inh: tim23-1 yeast growth inhibition; 330,000 tested, 1.3% active; S. cerevisiae tim23-1 growth, BacTiter-Glo luminescence, 24 h; inhibition, % at 20 µM;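 active = growth inhibition of the mutant yeast at or above 50%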;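 also: temperature-sensitive mutant grown at 25 °C; plate controls were DMSO-treated mutant yeast for no effect and medium wells lacking yeast for full effect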
PfHsp90 yeast 2: reduces growth (ATP signal) of yeast expressing P. falciparum Hsp90 | S. cerevisiae expressing PfHsp90, BacTiter-Glo ATP, 48 h; yeast lacking PDR1 and PDR3 efflux regulators | inhibition, % at 9.4 µM | 310,000 tested, 0.32% active | AID 504621;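 active = every replicate shows inhibition above about 80%, whatever the replicate mean, limit read from the data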;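 also: 0% = DMSO neutral controls and 100% = 20 µM radicicol positive controls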
tim10-1 conf: confirmation of tim10-1 mutant yeast growth inhibitors; shares compounds with tim10-1 inh; S. cerevisiae tim10-1 ts strain growth, BacTiter-Glo, 24 h; inhibition, % at 20 µM; 7,400 tested, 56% active; AID 463213;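 active = inhibition of yeast growth at or above a set limit in either of two repeat tests at 20 µM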;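 also: tim10-1 mutant grown at permissive 25 °C to find synthetic lethal compounds; 0% = DMSO yeast wells and 100% = medium wells without yeast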
tim10 confirm: TIM10 yeast growth inhibition, confirmed; shares compounds with TIM10 inh; S. cerevisiae tim10 strain growth, BacTiter-Glo luminescence, 24 h; inhibition, % at 10 µM; 4,600 tested, 63% active;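 active = inhibition of yeast growth at or above a set limit in either of two replicates at 10 µM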;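 also: this counterscreen used the strain with wild-type TIM10; 0% = yeast with DMSO and 100% = medium wells lacking yeast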
tim23-1 confirm: confirmation of tim23-1 mutant yeast growth inhibitors. shares compounds with tim23-1 inh. S. cerevisiae tim23-1 growth, BacTiter-Glo luminescence, 24 h. inhibition, % at 20 µM. 4,400 tested, 83% active;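 active = inhibition above about 39% in either of two replicate wells at 20 µM, limit read from the data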;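 also: temperature-sensitive tim23-1 mutant grown at 25 °C; 0% = DMSO wells with yeast and 100% = medium wells without yeast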
The depositor's hits bear a star; i = inactive; . = no result given. An excerpt weighted towards active compounds, which were near 3.7% of everything screened.

SMILES | tim10-1 inh | TIM10 inh | Rce1 inh | tim23-1 inh | PfHsp90 yeast 2 | tim10-1 conf | tim10 confirm | tim23-1 confirm
COc1ccc(C(=O)N/N=C/c2ccc(OC)c(COc3ccc(F)cc3)c2)cc1 | 18 | 9 | i | 22 | -6 | . | . | .
COc1ccc(/C=N/NC(=O)C(=O)/C=C2\NC3(CCCC3)Cc3ccccc32)cc1 | 42* | 37 | i | 54* | -33 | 31* | . | 36
O=C(CSCc1ccccc1Br)N/N=C/c1ccc2c(c1)OCO2 | 51* | 33 | i | 60* | 3 | 46* | . | 50*
Cc1ccc2c(c1)C(=O)C(=O)N2CC1COc2ccccc2O1 (configuration not stated) | 41* | 18 | i | 65* | -28 | 30 | . | 78*
Cc1cccc(CN2C(=O)/C(=C\c3ccc(C(=O)NCCCN4CCN(C)CC4)cc3)Oc3ccccc32)c1 | 44* | 5 | i | 62* | 53 | -18 | . | 46*
CCOC(=O)c1ccc(NS(=O)(=O)c2c(N)[nH]c(=O)[nH]c2=O)cc1 | 7 | -3 | i | -5 | 18 | . | . | .
CCSc1ccccc1C(=O)n1nnc2ccccc21 | 55* | 39 | . | 59* | 8 | 49* | . | 70*
COc1ccccc1-c1noc(-c2cc(OC)c(OC)c(OC)c2)n1 | 15 | 21 | i | 18 | . | . | . | .
COc1ccc(-c2noc(CCC(=O)N3CCN(c4ccc(Br)cc4)CC3)n2)cc1 | 11 | -14 | . | 36 | -11 | . | . | .
CCOC(=O)c1ccccc1NC(=O)CSc1nnnn1C1CCCCC1 | 43* | 36 | i | 53* | . | 19 | . | 34
COCCCNc1nc(-c2ccc(Cl)cc2)nc2ccccc12 | 46* | 27 | . | 59* | 2 | 34* | . | 54*
Cc1ccc(Cl)cc1NC(=O)CC(O)(C(F)(F)F)C(F)(F)F | 55* | 39 | i | 53* | -5 | 57* | . | 56*
O=C1c2ccccc2C(Nc2ccc(Cl)cn2)N1Cc1ccccc1 (configuration not stated) | 44* | 42* | i | 56* | -30 | 29 | 46* | 54*
Cc1nc(SCC(=O)Nc2ccc(CN3CCCC3)cc2)c2c(C)c(C)sc2n1 | 51* | 51* | . | 53* | . | 62* | 38* | 57*
COc1ccccc1/C=C1/C(=O)N(c2cc(C)cc(C)c2)C(c2cccc([N+](=O)[O-])c2)S1(=O)=O (configuration not stated) | 36 | 20 | i | 31 | -37 | . | . | .
Cc1occc1C(=O)O/N=C(\N)c1ccc(Cl)cc1 | 66* | 47* | i | 82* | -14 | 24 | 38* | 76*
Cc1c(C2(O)CCCCC2)[nH]c2cc(C(F)(F)F)ccc12 | 42* | 25 | . | 56* | 67 | 22 | . | 64*
CC(C)(C)C(=O)Nc1ccc(C(=O)CN2C(=O)NC3(CCOc4ccccc43)C2=O)cc1 (configuration not stated) | 11 | 5 | . | 17 | -16 | . | . | .
O=C(COC(=O)C12CC3CC(CC(C3)C1)C2)Nc1ccc(OC(F)F)cc1 | 44* | 57* | i | 59* | 14 | 22 | 46* | 62*
CC(=O)NCCc1ccc(S(=O)(=O)Nc2ccc3c(c2)OCCO3)cc1 | 20 | 10 | i | -3 | -9 | . | . | .
Cc1ccc(-c2csc(NC(=O)c3ccc(Br)cc3)c2C(=O)O)cc1 | 81* | 82* | i | 84* | 24 | 82* | 93* | 89*
Cc1ccc(NCc2nc3ccccc3n2CCOc2ccccc2)cc1 | 44* | 17 | i | 57* | -5 | 30 | . | 74*
CCSc1ccccc1C(=O)N=C1NC(=O)CC2C(=O)NCCN12 (configuration not stated) | 6 | -6 | i | -2 | -12 | . | . | .
COc1ccc(C(=O)/C=C2/C(=O)Nc3ccccc32)cc1OC | 64* | 76* | i | 80* | -14 | 65* | 73* | 57*
